Laboratory results as given in the supplement of paper PMC7156485.
“And” between values parts separate entries of the source, which are not always exact repeats. Identical values can stand only once. ± gives the standard deviation of the averaged measurements.

Legend:
Details in all cases: concentration: 10 µM; 24 h
HCC1569 [1] = test: cell number relative to DMSO (% of DMSO); higher = more cells (less growth inhibition / toxicity)
Procedure, shortened: (§1)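 After 24 h at 37 °C with compounds at 10 µM, in triplicate, HCC1569 and TDF cells were fixed with 3.7% formaldehyde. Immunostaining used a rabbit anti-H1.0 antibody and an AlexaFluor 647 secondary, with DAPI, and six fields per well were imaged at ×10. H1.0 nuclear intensity or cell number is presented as percent of the plate control, from the median of replicates, with HCC1569 values smoothed for positional effects.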

TDF [2] = test: as above
Procedure, shortened: as §1

TDF [3] = test: H1.0 immunofluorescence intensity relative to DMSO (% of DMSO); higher = stronger H1.0 induction, active = 120 or more
Procedure, shortened: as §1

HCC1569 [4] = test: H1.0 immunofluorescence intensity relative to DMSO (% of DMSO); higher = stronger H1.0 induction, active = 140 or more
Procedure, shortened: as §1
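Wherever H1.0 immunofluorescence intensity relative to DMSO is given: TDF is a line of transformed human dermal fibroblasts of mesenchymal origin.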
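Wherever cell number relative to DMSO is given: TDF denotes transformed human dermal fibroblasts of mesenchymal origin.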

Row | SMILES | cell number (HCC1569 [1]) | cell number (TDF [2]) | H1.0 immunofluorescence intensity (TDF [3]) | H1.0 immunofluorescence intensity (HCC1569 [4])
1 | CN1CCC(=C2c3ccccc3C=Cc3ccccc32)CC1 [Cyproheptadine] | 100 | 83.7 | 98.2 (inactive) | 108 (inactive)
2 | COc1cc2ncnc(N3CCN(C(=O)Nc4ccc(Oc5ccccc5)cc4)CC3)c2cc1OC [PDGF Receptor Tyrosine Kinase Inhibitor III] | 72.2 | 62.2 | 102 (inactive) | 215 (active)
3 | Nc1cccc(-c2cc3c(Oc4cccc(O)c4)ncnc3[nH]2)c1 [GSK3b Inhibitor XII, TWS119] | 60.2 | 55 | 112 (inactive) | 214 (active)
4 | CC(C)(C)n1nc(Cc2cccc3ccccc23)c2c(N)ncnc21 [PP1 Analog II, 1NM-PP1] | 82.1 | 103 | 93.1 (inactive) | 152 (active)
5 | CC1(C)CCC2(C(=O)O)CCC3(C)C(=CCC4C5(C)CCC(O)C(C)(C)C5CCC43C)C2C1 (stereo unspecified) [Oleanolic acid] | 101 | 91.6 | 101 (inactive) | 89.8 (inactive)
6 | O=C1Cc2c([nH]c3ccc([N+](=O)[O-])cc23)-c2ccccc2N1 [Alsterpaullone] | 82.4 ± 33 | 72.6 ± 41 | 92.9 (inactive) | 99.1 (inactive)
7 | CC(C)NCC(O)COc1cccc2ccccc12.Cl [(S)-Propranolol hydrochloride] | 74.5 | 95.9 | 87.7 (inactive) | 230 (active)
8 | Cl.Oc1ccc(C2CNCCc3c2cc(O)c(O)c3Cl)cc1 (stereo unspecified) [Fenoldopam.HCl] | 97.6 | 97.8 | 97 (inactive) | 121 (inactive)
9 | CC(=O)NC(Cc1c[nH]c2ccccc12)C(=O)OCc1cc(C(F)(F)F)cc(C(F)(F)F)c1 (stereo unspecified) | 102 | 103 | 93.2 (inactive) | 90.8 (inactive)
10 | O=C(O)CCCCCCCC(=O)O [Azelaic acid] | 102 | 101 | 98.2 (inactive) | 89.8 (inactive)
11 | O=C1C(Cl)=C(N2C(=O)CCC2=O)C(=O)c2ccccc21 [MEK Inhibitor II] | 98.9 | 110 | 90.5 (inactive) | 121 (inactive)
12 | CC(CN1c2ccccc2Sc2ccccc21)N(C)C.Cl (stereo unspecified) [Promethazine.HCl] | 104 | 101 | 96.1 (inactive) | 121 (inactive)
13 | CCCN(CCC)CC1CCCCN1CCNC(=O)N1c2ccccc2C(=O)Nc2cccnc21 (stereo unspecified) | 98.5 | 112 | 87.8 (inactive) | 100 (inactive)
14 | N#Cc1ccc(N2N=C3c4ccc(C(=O)O)cc4CCC3C2C2CCCC2)cc1Cl (stereo unspecified) | 101 | 110 | 85.4 (inactive) | 101 (inactive)
15 | CCCC1=C(c2ccc(O)cc2)N(c2ccc(O)cc2)NC1=C1C=CC(=O)C=C1 [1,3,5-tris(4-hydroxyphenyl)-4-propyl-1H-pyrazole] | 98.3 | 107 | 92.5 (inactive) | 99.1 (inactive)
16 | CN1Cc2c(N)cccc2C(c2ccccc2)C1.O=C(O)C=CC(=O)O (stereo unspecified) [Nomifensine maleate] | 102 | 104 | 89 (inactive) | 101 (inactive)
17 | OCC1OC(OC2OC=CC3C(O)C4OC4(CO)C23)C(O)C(O)C1O (stereo unspecified) [Catalpol] | 105 | 106 | 96.6 (inactive) | 89.4 (inactive)
18 | C=C(c1ccc(C(=O)O)cc1)c1cc2c(cc1C)C(C)(C)CCC2(C)C [Bexarotene] | 104 | 103 | 84 (inactive) | 111 (inactive)
19 | CCCCCCCCC=CCCCCCCCCCCC(=O)O [12(Z) Heneicosenoic acid] | 103 | 98 | 95.5 (inactive) | 115 (inactive)
20 | CCC1(O)CC2CN(CCc3c([nH]c4ccccc34)C(C(=O)OC)(c3cc4c(cc3OC)N(C)C3C(O)(C(=O)OC)C(OC(C)=O)C5(CC)C=CCN6CCC43C65)C2)C1 (stereo unspecified) [Vinblastine] | 53.6 | 9.51 | 161 (active) | 164 (active)
21 | CC(C)(Oc1ccc(C2CC2(Cl)Cl)cc1)C(=O)O (stereo unspecified) [Ciprofibrate] | 104 | 110 | 97.8 (inactive) | 98.1 (inactive)
22 | Nc1[nH]nc2nc3ccccc3nc12 | 95 | 104 | 101 (inactive) | 115 (inactive)
23 | CN(C)CCOC(=O)COc1ccc(Cl)cc1.Cl [Centrophenoxine hydrochloride] | 101 | 98.6 | 103 (inactive) | 107 (inactive)
24 | CCN(CC)C(C)C(=O)N1c2ccccc2Sc2ccccc21.Cl (stereo not drawn) [10-(alpha-Diethylaminopropionyl)-phenothiazine hydrochloride] | 93.7 | 99 | 98.5 (inactive) | 85.9 (inactive)
25 | CC(=O)CC/C=C(\C)CC/C=C(\C)CC/C=C(\C)CCC=C(C)C | 100 | 96.2 | 104 (inactive) | 105 (inactive)

Row | SMILES | cell number (HCC1569 [1]) | cell number (TDF [2]) | H1.0 immunofluorescence intensity (TDF [3]) | H1.0 immunofluorescence intensity (HCC1569 [4])
26 | Cc1ccc(C(=CCN2CCCC2)c2ccccn2)cc1.Cl [Trans-triprolidine.HCl] | 100 | 95.5 | 99 (inactive) | 110 (inactive)
27 | CCCCCCCCCCCCC(=O)N1CCCCC1CNC(=O)C(N)CCCCN.Cl.Cl (stereo unspecified) | 101 | 109 | 104 (inactive) | 100 (inactive)
28 | O=C(O)C=CC(=O)O.O=C(O)C=CC(=O)O.OCCOCCN1CCN(C2=Nc3ccccc3Sc3ccccc32)CC1 [Quetiapine Fumarate] | 99.3 | 97.8 | 94.5 (inactive) | 100 (inactive)
29 | COc1cc2c(cc1OC)-c1[nH]nc(Nc3cccc(F)c3)c1C2 [PDGF Receptor Tyrosine Kinase Inhibitor IV] | 64.3 | 8.88 | 131 (active) | 160 (active)
30 | CCCCCC(O)C=CC1C(O)CC(=O)C1CCCCCCC(=O)O (stereo unspecified) [Prostaglandin E1] | 102 ± 2 | 109 ± 10 | 92.4 (inactive) | 101 (inactive)
31 | CCCCCC(O)C=CC=CC=CC(O)CC=CCCCC(=O)O [8(S),15(S)-DIHETE all trans] | 103 | 96.5 | 92.4 (inactive) | 101 (inactive)
32 | CNCCNS(=O)(=O)c1cccc2cnccc12.Cl.Cl [H-8 dihydrochloride] | 105 | 101 | 91.8 (inactive) | 77.5 (inactive)
33 | N#CCCc1ccc2c(c1)-c1[nH]c3ccc([N+](=O)[O-])cc3c1CC(=O)N2 [Alsterpaullone,                   2-Cyanoethyl] | 63.2 | 32.7 | 112 (inactive) | 113 (inactive)
34 | CCCCCC(O)C=CC1C(O)CC(O)C1CC=CCCCC(=O)O (stereo unspecified) [Dinoprost] | 100 | 106 | 93.2 (inactive) | 109 (inactive)
35 | O=C(O)CCCC(O)C=CC=CC=CC(O)CC=CCCCCCO (stereo unspecified) [20-Hydroxy-leukotriene B4] | 100 | 101 | 95.2 (inactive) | 108 (inactive)
36 | COC(=O)C(c1ccccc1Cl)N1CCc2sccc2C1 (stereo unspecified) [Clopidogrel] | 99.8 | 79.7 | 97.3 (inactive) | 107 (inactive)
37 | O=C1CC(c2ccc(O)c(O)c2)Oc2cc(OC3OC(CO)C(O)C(O)C3O)cc(O)c21 (stereo unspecified) [Eriodictyol-7-O-glucoside] | 101 | 94.3 | 97.7 (inactive) | 89.3 (inactive)
38 | C#CC1(O)CCC2C3CCC4=CC(=O)CCC4C3CCC21CC (stereo unspecified) [Levonorgestrel] | 100 | 91.5 | 99.8 (inactive) | 98.5 (inactive)
39 | C[C@H]1C[C@H]2[C@@H]3CCC4=CC(=O)C=C[C@]4(C)[C@@]3(F)[C@@H](O)C[C@]2(C)[C@@]1(O)C(=O)COP(=O)([O-])[O-].[Na+].[Na+] | 97.2 | 106 | 83.8 (inactive) | 111 (inactive)
40 | COc1cc(C)c(C=CC(C)=CC=CC(C)=CC(=O)O)c(C)c1C [Acitretin] | 98.5 | 108 | 90.1 (inactive) | 126 (inactive)
41 | O=C(CCCN1CCN(c2ccccn2)CC1)c1ccc(F)cc1 [Azaperone] | 98.6 | 112 | 96.7 (inactive) | 103 (inactive)
42 | O=C1CN(N=Cc2ccc(-c3ccc([N+](=O)[O-])cc3)o2)C(=O)[N-]1.[Na+] [Dantrolene sodium] | 100 | 97 | 100 (inactive) | 102 (inactive)
43 | COc1cccc(-c2cc(=O)c3ccccc3o2)c1N | 99.7 and 100 and 98.4 | 105 and 103 | 85.6 (inactive) and 92.6 (inactive) and 87.8 (inactive) | 106 (inactive) and 104 (inactive)
44 | Cn1c(=O)c2c(ncn2Cc2ccc(C(C)(C)C)cc2)n(C)c1=O | 81.6 | 71.4 | 106 (inactive) | 154 (active)
45 | COc1ccc(C(C)=O)c(O)c1 [Paeonol] | 99 | 102 | 92.9 (inactive) | 101 (inactive)
46 | CCCCOc1ccc(-c2cncc(C(=O)NCc3cccnc3N3CCOCC3)c2)cc1Cl | 86.9 | 104 | 98.3 (inactive) | 150 (active)
47 | O=C(NOCC1CC1)c1ccc(F)c(F)c1Nc1ccc(I)cc1Cl | 77.6 | 71 | 93.3 (inactive) | 116 (inactive)
48 | Cc1ccc2c(c1)C(N1CCN(C)CC1)=Nc1cccnc1N2 | 103 | 102 | 89.8 (inactive) | 99 (inactive)
49 | NCCC(O)(P(=O)([O-])O)P(=O)([O-])O.O.O.O.O.O.[Na+].[Na+] [Pamidronate.2Na.5H2O] | 101 | 96.8 | 95 (inactive) | 107 (inactive)
